Compound activity deposited in PubChem BioAssay by several laboratories.
NadD inh: inhibitors of S. aureus NadD, primary screen, biochemical, colorimetric, uHTS. purified NadD enzyme, colorimetric absorbance read-out. inhibition, % at 20 µM. 360,000 tested, 0.78% active. AID 602399, 2012; in the data active means inhibition above about 26%
DAGLB inhibitor: DAGLB lipase inhibitors, primary screen, biochemical, fluorescence, HTS. Diacylglycerol lipase-beta (Homo sapiens), Q8NCG7. HEK293T DAGLB membrane lysate, EnzChek fluorogenic substrate. inhibition, % at 5.17 µM. 340,000 tested, 0.059% active. AID 504411, 2011; in the data active means inhibition above about 34%;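 further: 0% = enzyme with vehicle and 100% = wells lacking enzyme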
MsrA inh: bovine MsrA enzyme inhibitors, primary screen, biochemical, absorbance, HTS. 360,000 tested, 0.75% active. inhibition, % at 15.5 µM. AID 651718, 2012. purified bovine MsrA, absorbance read-out; in the data active means inhibition above about 4.5%;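 further: 0% = vehicle wells with enzyme and 100% = reference inhibitor wells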
rCAG RNA binder: binders of r(CAG) RNA repeats, primary screen, biochemical, fluorescence; r(CAG) RNA repeat, TO-PRO-1 dye displacement fluorescence; inhibition, % at 3 µM; 370,000 tested, 1.3% active;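 active means inhibition above the plate cutoff, the mean of all test compounds on that plate plus 3 SD, cut at about 35% in these data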;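 further: 0% = DMSO alone and 100% = 100 µM mitoxantrone as full dye displacement; higher means more dye released from RNA so lower well fluorescence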
Pemphigus Ab inh: inhibitors of pemphigus antibody binding to DSG3, primary screen, biochemical, bead-based, flow cytometry, scFv-GFP; DSG3-coupled beads, scFv-anti-DSG3-GFP binding; active compounds read low; binding (percent of control), % at 10 µM; 310,000 tested, 0.48% active; AID 588358, 2011;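 active means binding more than 3 SD below its plate's average and above zero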;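 further: hits lower antibody fragment binding to DSG3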
Target sequence (P32926 whole entry, looked up, the tested form may be a part): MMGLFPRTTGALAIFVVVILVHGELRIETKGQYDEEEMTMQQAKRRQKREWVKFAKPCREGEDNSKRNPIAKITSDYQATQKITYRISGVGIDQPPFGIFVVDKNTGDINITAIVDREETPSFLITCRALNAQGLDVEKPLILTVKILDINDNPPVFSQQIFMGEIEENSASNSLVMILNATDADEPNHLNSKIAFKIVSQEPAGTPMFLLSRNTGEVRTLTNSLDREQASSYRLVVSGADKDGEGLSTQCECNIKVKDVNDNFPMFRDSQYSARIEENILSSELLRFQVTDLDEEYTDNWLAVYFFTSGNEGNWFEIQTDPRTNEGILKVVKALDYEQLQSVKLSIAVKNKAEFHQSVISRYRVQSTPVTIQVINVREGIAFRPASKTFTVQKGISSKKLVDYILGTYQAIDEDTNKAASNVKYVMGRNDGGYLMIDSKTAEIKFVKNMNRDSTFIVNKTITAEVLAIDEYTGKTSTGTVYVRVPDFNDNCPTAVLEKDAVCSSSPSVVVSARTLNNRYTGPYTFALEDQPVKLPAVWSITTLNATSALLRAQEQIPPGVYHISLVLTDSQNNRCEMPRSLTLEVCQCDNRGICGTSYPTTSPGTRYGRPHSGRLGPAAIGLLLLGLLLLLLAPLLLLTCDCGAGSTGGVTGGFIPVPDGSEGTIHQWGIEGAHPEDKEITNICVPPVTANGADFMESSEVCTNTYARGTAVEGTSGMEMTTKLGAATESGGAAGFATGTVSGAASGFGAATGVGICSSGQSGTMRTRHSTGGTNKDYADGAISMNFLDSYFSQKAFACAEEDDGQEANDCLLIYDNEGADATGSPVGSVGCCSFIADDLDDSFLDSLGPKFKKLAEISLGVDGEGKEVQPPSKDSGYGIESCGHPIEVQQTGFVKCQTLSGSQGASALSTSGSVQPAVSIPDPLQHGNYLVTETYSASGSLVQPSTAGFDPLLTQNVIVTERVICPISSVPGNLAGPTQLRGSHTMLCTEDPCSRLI
MsrA act: bovine MsrA enzyme activators, primary screen, biochemical, absorbance, HTS; Methionine sulfoxide reductase A (Bos taurus); purified bovine MsrA, absorbance read-out; activation, % at 10.6 µM; 360,000 tested, 0.3% active; in the data active means activation above about 7.5%;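 further: 0% = vehicle and 100% = reference activator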
rCAG bind conf: small molecules binding CAG repeat RNA – biochemical, fluorescence, confirmation; r(CAG) RNA repeat, TO-PRO-1 dye displacement fluorescence; 4,300 tested, 70% active; inhibition, % at 3 µM; shares compounds with rCAG RNA binder;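 active means inhibition above a per-plate cutoff, the mean inhibition of sample wells plus 3 SD, cut at about 35% in these data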;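 further: loss of TO-PRO-1 fluorescence as compound displaces dye from 1x1 AA loop RNA; 0% = DMSO only wells and 100% = 100 µM mitoxantrone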
dCAG dye counter: displacement of TO-PRO-1 from CAG DNA duplex, counter-screen for rCAG RNA repeat binder project, biochemical, fluorescence, TO-PRO-1 dye, d(CAG) DNA oligo | shares compounds with rCAG RNA binder | d(CAG) DNA oligo TO-PRO-1 dye displacement | inhibition, % at 3 µM | 4,300 tested, 94% active | AID 652068, 2013;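 active means inhibition above its plate's cutoff, the mean test-well inhibition plus 3 SD, cut at about 4.8% in these data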;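 further: 0% = DNA dye mix with DMSO and 100% = 100 µM mitoxantrone; hits displace the dye from DNA and so lower well fluorescence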
The depositor's hits bear a star; ? = inconclusive; . = no result given. Only some compounds are listed: those with a hit (about 3.2% of all), similar ones and a draw of the others.

SMILES	NadD inh	DAGLB inhibitor	MsrA inh	rCAG RNA binder	Pemphigus Ab inh	MsrA act	rCAG bind conf	dCAG dye counter
CC(=O)c1cccc(NC(=O)c2ccc(-c3c(C)noc3C)c3ccoc23)c1	-10	.	-1	2	.	-2	.	.
CC(=O)Oc1ccc(C(=O)Nc2cccc(C(=O)Nc3ccccc3C(=O)O)c2)cc1	-11	-1	1	50*	100	-3	44*	12*
CCn1nc(NS(=O)(=O)c2ccccc2[N+](=O)[O-])c2cc3ccc(C)cc3nc21	8	6	.	.	101	-6	.	.
O=C(Nc1ccccc1C(=O)O)c1cc(S(=O)(=O)NCc2ccccc2)ccc1Cl	-4	9	0	49*	114	-3	39*	6.5*
COc1ccccc1NC(=O)OC[C@@H]1CSCCS(=O)(=O)N1	.	.	-1	0	.	.	.	.
Clc1nssc1=Nc1ccc(Br)cc1	15	1	0	3	.	-9	.	.
Cc1ccc(Nc2c([N+](=O)[O-])ccc3nonc23)c(C)c1	-7	19	1	-3	96	-2	.	.
COC(=O)CNC(=O)C1Nc2ccc(OC(F)(F)F)cc2C2C=CCC12 (stereo unspecified)	-1	-6	-1	39*	105	-4	1	0
Cc1cc(NC(=S)N(Cc2cccc(Br)c2)CC2CCC(C(=O)O)CC2)ccc1Cl (stereo unspecified)	19	3	-1	46*	96	-6	64*	24*
COc1cccc(/C=N/NC(=S)Nc2cccnc2)c1	-1	0	3	1	102	-2	.	.
O=C(O)c1cccc(CSc2nc(-c3ccccc3)cc(C(F)(F)F)n2)c1	4	7	1	62*	108	-2	48*	14*
O=C(O)COc1ccc(Br)cc1C(c1c(C(=O)O)[nH]c2ccccc12)c1c(C(=O)O)[nH]c2ccccc12	7	15	.	.	124	-1	.	.
Nc1nc2c(c(=O)[nH]1)C(c1cccc3ccccc13)C1=C(N2)c2ccccc2C1=O (stereo unspecified)	12	2	-1	78*	41*	-3	57*	34*
CC(C)c1cc(Cn2c3ccccc3c(=O)n2C(C)Cn2cc(-c3ccc(C(C)(C)C)cc3)nn2)on1 (stereo unspecified)	.	.	-1	2	.	.	.	.
O=C(NC(Cc1ccccc1)C(=O)O)/C(=C/c1cccc([N+](=O)[O-])c1)NC(=O)c1cccc(Br)c1 (stereo unspecified)	2	3	1	48*	.	0	51*	16*
Cc1cccc(OCCCC(=O)Nc2ccc(S(=O)(=O)Nc3nccs3)cc2)c1C	0	5	2	59*	101	-4	49*	17*
COc1ccc(-c2nc3ccc([N+](=O)[O-])cc3[nH]2)cc1	5	1	3	7	.	-6	.	.
COCCNC(=O)C1(C)CCCN(C(=O)c2ccc(C#N)cc2)C1 (stereo unspecified)	-4	.	-1	2	.	-4	.	.
CC1=NN(c2ccc(Br)cc2)C(=O)/C1=C/c1ccc(-c2ccccc2C(=O)O)o1	7	8	0	5	115	-10	.	.
O=C(Nc1cc(S(=O)(=O)N2CCOCC2)ccc1O)c1ccc(S(=O)(=O)N2CCCCC2)cc1	4	1	0	40*	?	0	37*	10*
N#C/C(=C\c1ccc(C(=O)O)cc1)S(=O)(=O)c1cc(Br)ccc1Br	0	19	-2	55*	115	-4	12	1
CCCC(=O)OC12CCCN(C1)/C(=C/c1ccccc1)C2 (stereo unspecified)	.	.	.	1	.	.	.	.
CC(C)OC(=O)c1c(NS(=O)(=O)c2ccccc2)sc2c1CCCC2	10	-4	0	35*	148	-12	50*	14*
N#C/C(=N\Nc1ccc(S(=O)(=O)N2CCc3ccccc32)cc1)C(N)=S	23	22	1	85*	103	-7	62*	27*
COc1cc(C#Cc2c(-c3cncn3C)n(C)c3ccc(Br)cc23)cc(OC)c1	17	4	0	12	101	-1	.	.
SMILES	NadD inh	DAGLB inhibitor	MsrA inh	rCAG RNA binder	Pemphigus Ab inh	MsrA act	rCAG bind conf	dCAG dye counter
Cc1ccc(C)c(NC(=S)N(Cc2ccc(Cl)cc2)Cc2ccc(C(=O)O)cc2)c1	8	7	1	45*	99	-14	49*	14*
CCOc1ccc(-n2c(SCC(=O)Nc3ccc(S(=O)(=O)Nc4cc(C)nc(C)n4)cc3)nnc2-c2ccncc2)cc1	.	.	.	20	.	.	.	.
Cc1ccccc1CC(=O)N1CCC(CCC(=O)NC2CC2)CC1	2	-5	0	1	103	-2	.	.
Cc1ccc2oc(-c3cccc(NC(=S)NC(=O)c4cccs4)c3)nc2c1	-3	-3	1	1	123	-6	.	.
COc1ccc(-c2cc3ccc(OCC(=O)NCC4CCC(C(=O)O)CC4)cc3oc2=O)cc1 (stereo unspecified)	1	-1	2	9	102	-7	.	.
CC1=CN2C(=N)/C(=C/c3ccc([N+](=O)[O-])o3)C(=O)N=C2S1	7	3	1	53*	110	-5	30	15*
Cc1cc(/C=N/n2c(COc3ccccc3)nc3ccccc3c2=O)c(O)c([N+](=O)[O-])c1	22	18	1	66*	79	-7	63*	27*
O=c1cc(CSc2nnnn2-c2ccccc2)nc(Nc2ccc(F)cc2)[nH]1	18	2	0	43*	100	-6	43*	15*
Cc1nn(-c2ccc(F)cc2)c(Cl)c1/C=C(\CC(=O)O)c1nc2ccccc2s1	9	4	3	38*	97	-12	45*	11*
COC(=O)[C@]12C[C@H](CC(=O)N3CCN(C(=O)c4ccco4)CC3)C(=O)N(CCc3ccc(OC)c(OC)c3)C1=C[C@H](C(C)C)O[C@@H]2C1CC1	.	.	.	1	.	.	.	.
O=[N+]([O-])c1ccc(N/N=C/c2c[nH]c3ccccc23)cc1	2	30	0	56*	112	5	26	20*
